# The list is not random: actives were taken first. Their share in the collection is about 3.9%.
# CF NFkB block: blocks PAF-induced NF-kB reporter in cystic fibrosis cells; inhibition, % at 5 µM; KKLEB NF-kB-GFP reporter, GFP fluorescence overnight; hit rate 0.86% among 360,000;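 active = at least 50% inhibition at 5 µM, scaled per plate between neutral and stimulator controls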;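 note: PAF is a Pseudomonas aeruginosa culture filtrate used as stimulus; plate controls were PAF-stimulated DMSO wells for no effect and unstimulated DMSO wells for full effect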
# TROY signal inh: blocks TROY-dependent signaling in reporter cells; Q293 LMP1-TROYcd NF-kB luciferase reporter, 4 h; inhibition, % at 10 µM; hit rate 0.98% among 360,000;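 active = compounds whose plate-normalised and pattern-corrected inhibition of the luciferase reporter signal at the single screening dose is 50% or more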
# Peg3 prom inh: reduces Peg3 promoter-driven luciferase expression in HeLa | HeLa PEG-Prom luciferase reporter, luminescence, overnight | inhibition, % at 20 µM | hit rate 1.7% among 360,000 | AID 588405;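 active = inhibition of at least 50% at 20 µM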
# TWEAK-Fn14 inh: inhibitors of TWEAK-Fn14 interaction signaling; TWEAK-stimulated Fn14 reporter cells, luciferase luminescence, 8 h; inhibition, % at 10 µM; hit rate 2% among 360,000; AID 1159606; in the data active = inhibition above about 50%
# KKLEB tox: counter-screen for CF NF-kB inhibitors: cytotoxicity. KKLEB CF airway cells viability, ATPlite luminescence, overnight; stronger effect = lower value; cells stimulated with P. aeruginosa culture filtrate. activity change (cytotoxicity), % at 5 µM. hit rate 0.36% among 360,000. AID 602141;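 active = corrected activity change at or below -50% at 5 µM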
# HIF-2a block: blocks HIF-2a reporter activity; inhibition, % at 18.8 µM; hit rate 0.72% among 360,000; 786-0 RCC cells HIF-2a reporter, luciferase luminescence, overnight;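 active = inhibition of the luminescence signal of 40% or more relative to plate controls, in a single-dose primary screen at 18.75 µM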
# * = called active by the depositor; x = no result given.
SMILES,CF NFkB block,TROY signal inh,Peg3 prom inh,TWEAK-Fn14 inh,KKLEB tox,HIF-2a block
CC(=O)Nc1cccc(NC(=O)c2cc(-c3ccccn3)nc3ccc(Cl)cc23)c1,-11.3,12.4,7.0,-1.6,-0.9,11.2
O=C(CCn1cccn1)Nc1ccc2c(c1)OCCO2,5.5,61.5*,-6.8,78.3*,-2.7,-0.2
O=C(CSc1nnc(Nc2ccccc2F)s1)NC(=O)CN1CCCC1=O,9.3,4.1,-6.3,0.7,-1.8,-43.5
COC(=O)c1ccc(CSc2ncnc3c2nnn3-c2ccc(F)cc2)o1,12.4,55.3*,-35.2,-22.4,-8.1,-57.4
Oc1ccc(Cc2ccccc2Cl)c(O)c1,-43.0,2.1,17.0,11.8,7.6,12.5
O=C(NNc1ccc([N+](=O)[O-])cc1)C1CC2CCCC(C1)C2=O (centres undefined),-39.2,-1.1,0.0,-11.6,-3.2,14.3
CN(C)CCNC(=O)c1cccc(NS(=O)(=O)c2ccc(Cl)c(Cl)c2)c1,-3.2,6.1,6.5,-9.0,6.4,11.0
CCC(CO)Oc1cc(NCc2ccc(F)cc2)c2ncn(C(C)C)c2c1 (centres undefined),-8.9,-9.9,14.5,-8.8,1.3,13.0
O=C(Nc1cccc(-c2csc(Nc3ccc(Cl)cc3)n2)c1)c1cc([N+](=O)[O-])cc(C(F)(F)F)c1,29.8,3.4,21.4,50.7*,-16.5,-18.6
CC(=O)N1CCCc2cc(S(=O)(=O)N3CCCC(C(=O)N4CCN(c5ccccc5)CC4)C3)ccc21 (centres undefined),-0.6,30.6,11.8,18.6,-2.3,14.9
CCOC(=O)C1=C(c2ccccc2)NC(=O)NC1c1ccc(O)c(Cl)c1 (centres undefined),-6.9,8.2,28.1,72.8*,20.0,25.2
COc1ccc(C(CC(=O)c2ccccc2)CC(=O)c2ccccc2)cc1,0.9,-23.4,-1.5,-24.2,-0.6,-45.9
CC(C)C(=O)Nc1cccc(S(=O)(=O)NC2=NCCC2)c1,-19.5,-3.9,5.8,10.3,23.4,9.7
Cc1ncoc1C(=O)Nc1ccc2c(c1)OCCO2,3.6,41.5,-70.3,73.3*,-5.1,-31.8
CC(C)N=c1cc2n(-c3ccc(Cl)cc3)c3ccccc3nc-2cc1Nc1ccc(Cl)cc1,91.7*,2.3,101.5*,-12.9,-18.2,-47.3
COc1ccc2oc(C(=O)Nc3ccc(C)cn3)c(C)c2c1,1.8,-47.4,-307.7,11.3,-14.8,-189.6
CCc1ccc(Nc2ccc(S(=O)(=O)N3CCOCC3)cc2[N+](=O)[O-])cc1,5.1,25.8,19.8,17.4,-5.1,10.0
CN(C)CCCN(C(=O)c1ccco1)c1nc2ccc(Cl)cc2s1,8.9,-53.3,-61.2,-25.8,-10.0,-55.0
O=C1c2cccc3c([N+](=O)[O-])ccc(c23)C(=O)N1CCc1ccccn1,-11.1,1.4,91.5*,-41.2,13.3,-44.2
C=CCC(=O)NC1CC(C)(C)Cc2c1cnn2-c1ccccc1C (centres undefined),19.9,-7.7,11.6,8.2,-8.3,19.3
CNc1cnc(-c2ccc(F)c(F)c2F)cn1,-4.1,-73.4,-328.5,-22.5,-12.5,-323.5
O=C(COc1ccc(CO)cc1Cl)Nc1ccc(F)cc1,-7.2,6.8,-112.7,62.8*,-7.4,-76.0
CC1CCC/C(=N/Nc2nc3ccccc3s2)C1 (centres undefined),-12.1,23.3,-305.6,-6.2,16.0,-183.6
COC(=O)[C@@H]1[C@@H](C#N)C2(c3ccccc3-c3ccccc32)N(c2ccc(Cl)cc2)N1C#N,10.2,-6.8,109.8*,17.3,-6.7,63.6*
CC(=O)c1c(C)[nH]c(C(=O)OCC(=O)Nc2cc(Cl)ccc2[N+](=O)[O-])c1C,23.7,69.8*,14.7,88.1*,4.1,28.4
SMILES,CF NFkB block,TROY signal inh,Peg3 prom inh,TWEAK-Fn14 inh,KKLEB tox,HIF-2a block
Cc1ccc(C)c(NCc2n[nH]c(=S)n2-c2ccccc2)c1,-12.4,7.8,9.8,-1.5,1.1,11.6
Cc1c(NC(=O)C(C)N(c2ccccc2)S(C)(=O)=O)c(=O)n(-c2ccccc2)n1C (centres undefined),7.9,-1.0,6.5,2.5,-1.6,15.2
O=C(CSc1ncnc2ccccc12)c1ccc2c(c1)OCCO2,16.2,54.3*,-316.4,-70.5,5.2,-264.2
COc1cccc(N2CCN(CC(=O)Nc3nnc(-c4ccccc4)s3)CC2)c1,-4.6,29.2,14.5,54.8*,6.6,3.5
COc1ccc(C/C(C)=N/NC(=S)Nc2ccc(C(C)C)cc2)cc1,-18.1,-16.0,-36.8,-29.9,8.8,-27.6
CN1C2CCC1/C(=C\c1ccc(F)cc1)C(=O)/C2=C/c1ccc(F)cc1,-37.0,-13.8,18.4,64.6*,0.3,81.7*
COC(=O)c1c(C)oc2cc(Br)c(OCC(=O)C(C)(C)C)cc12,2.8,2.5,7.3,8.5,-20.1,21.6
COC(=O)c1c(NC(=O)Cc2ccccc2)sc2c1CC(C)(C)NC2(C)C,16.3,-10.1,6.7,-2.0,-17.5,7.0
CC(C)c1ccc(Nc2ncc3c(n2)CCN(C(=O)Nc2ccc(F)c(Cl)c2)C3)cc1,-20.4,65.1*,-43.8,78.1*,-14.0,-39.1
CCN1CCc2c(sc(NC(=O)c3ccc(S(=O)(=O)N4CCCC4)cc3)c2C(=O)NC)C1,4.5,-10.2,65.0*,11.6,-2.7,28.9
N#CC(c1ccccc1)c1ccc2c(C(F)(F)F)cc(C(F)(F)F)nc2n1 (centres undefined),39.1,59.1*,-42.5,53.2*,-8.6,-27.5
CCc1ccc(OCCNC(=O)OCc2ccccc2)cc1,10.6,-30.2,-4.7,-4.5,-6.6,3.1
COc1ccc(N(C(=O)c2ccco2)C(C(=O)NC2CCCCC2)c2cccs2)cc1OC (centres undefined),0.3,x,10.7,77.3*,-8.8,13.3
CC1CC(C)(C)NC(=S)N1CCCC(=O)Nc1ccc(Cl)cc1 (centres undefined),-5.8,3.1,16.5,29.4,24.0,12.8
CN1C(=O)N(C)c2cccc3cccc1c23,3.2,14.2,33.8,-6.8,3.0,3.9
COc1ccc(C(=O)Nc2nnc(SCC(=O)NC3CCCC3)s2)c(OC)c1,-25.4,-24.7,-115.4,74.1*,-26.2,-115.0
CCCCOC(=O)C1C2C=C[C@]3(CN(C(C)c4ccc(OC)cc4)C(=O)[C@H]13)O2 (some centres undefined),-18.6,x,14.6,88.9*,0.5,7.9
CC1(C)CC(NC(=O)c2ccc(Cl)c(S(=O)(=O)N(Cc3ccccc3)c3ccccc3)c2)CC(C)(C)N1,13.4,16.4,106.9*,-4.2,-8.5,0.6
Cc1ccc2[nH]c3c(=O)n(CCc4cnc[nH]4)cnc3c2c1,-6.2,53.2*,-231.2,14.6,5.0,-152.2
Cc1ccc(OCC(=O)NNc2c3ccccc3nc3ccccc23)cc1,-11.9,4.7,82.7*,72.4*,-2.6,-9.8
CC(=O)N(C(C)=O)c1ncc2c([nH]c3ccccc32)c1C#N,89.5*,54.0*,33.9,54.6*,-44.5,-19.9
CCc1nn(CC(=O)NCCC2=CCCCC2)c(=O)c2cc3cc(F)ccc3n12,25.6,-6.2,24.8,-10.3,-10.8,12.0

# Screening data deposited in PubChem by Sanford-Burnham Center for Chemical Genomics.
